This note sets out measurements from PubChem BioAssay (NCATS).

Results filed as inconclusive are left out. Entries that show only a call come without a potency. Calls of active or inactive are those of the source. Unless noted, the call rests on the fitted dose curve; in most records, active means well fitted curve in the direction sought with a large enough effect; inconclusive means small, poorly fitted or top-dose-only effect, or another doubt; inactive means no such curve, though single readings can be large; an effect the other way counts as inactive or inconclusive.

Assay [1] in a line: qHTS assay for cell viability of HEK293 cells (AID 743288). Further: nearly all actives have a fitted effect of over 50% in size. The note with it: ATP luminescence (CellTiter-Glo), 18 h; max response: stronger effect = lower value. Put shortly: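 ATP luminescence (CellTiter-Glo) reports metabolically competent cell number after parental HEK293 cells, 2,000/well, were treated with DMSO-dissolved compounds for 18 h at 37 C; reagent incubation 30 min, room temperature.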

Assay [2] is described as follows: qHTS assay for cell viability of the p53RE-bla HCT-116 cell line (AID 743292). Further: nearly all actives have a fitted effect of over 55% in size. Put shortly: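 ATP-based luminescence, 16 h compound exposure at 37 C, p53RE-bla HCT-116 cells at 4,000/well.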
Background: In qHTS, concentration-response curves come from the screen itself.

Assay [3] deals with Nuclear receptor subfamily 1 group I member 2 (Rattus norvegicus) (UniProt Q9R1A7). Description: qHTS assay for small molecule activators of the rat pregnane X receptor (rPXR) signaling pathway (AID 651751; call rule not given here). The settings on record: rPXR reporter cells, luciferase (One-Glo), 24 h.
The nature of assay [4]: qHTS assay for small molecule activators of the human pregnane X receptor (PXR) signaling pathway (AID 720659; call rule not given here).
A short description of assay [5]: S16 Schwann cell viability assay (CellTiter-Glo assay) (AID 624031).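 Further: native untransfected S16 rat Schwann cells; cellular ATP luminescence as a viability measure; nearly all actives have a fitted effect of over 70% in size.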 Put shortly: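 Parental S16 cells, 24 h compound, 37 °C. ATP-luminescence viability; DMSO = 0% activity, empty wells as reference; curves classified by fit quality and efficacy.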
Assay [6] deals with 7G8. Description: qHTS profiling for inhibitors of Plasmodium falciparum proliferation (AID 504749). Further: nearly all actives have a fitted effect of over 60% in size. The settings on record: P. falciparum in erythrocytes, SYBR Green DNA, 72 h; series mostly up to 28.7 µM. Put shortly: (§1)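 SYBR Green fluorescence (ex 485 nm, em 535 nm) reports parasite DNA after 72 h compound exposure of infected red cells at 0.3% parasitemia, 2.5% hematocrit; signal normalized to 0.29 uM artemisinin and vehicle wells.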

Assay [7] concerns ICS. The description is as above. The note with it: P. falciparum in erythrocytes, SYBR Green DNA, 72 h; series mostly up to 28.7 µM. Put shortly: as §1

Sequence of Nuclear receptor subfamily 1 group I member 2 (Rattus norvegicus) (Q9R1A7 whole entry, looked up): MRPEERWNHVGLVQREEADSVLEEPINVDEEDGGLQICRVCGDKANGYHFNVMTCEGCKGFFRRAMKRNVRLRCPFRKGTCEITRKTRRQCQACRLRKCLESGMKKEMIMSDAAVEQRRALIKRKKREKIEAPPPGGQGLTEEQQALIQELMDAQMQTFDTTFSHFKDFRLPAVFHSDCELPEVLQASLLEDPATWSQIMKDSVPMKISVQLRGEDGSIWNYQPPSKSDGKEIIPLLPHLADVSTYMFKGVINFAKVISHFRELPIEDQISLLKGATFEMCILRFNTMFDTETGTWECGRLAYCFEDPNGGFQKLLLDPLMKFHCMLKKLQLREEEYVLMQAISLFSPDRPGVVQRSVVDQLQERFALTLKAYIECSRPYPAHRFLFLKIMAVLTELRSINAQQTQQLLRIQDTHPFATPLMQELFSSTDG

As to `N[C@@H](Cc1ccccc1)C(=O)O`, the results for the max response in assay [1] and in assay [3] were 2.21% (inactive) and -0.251% (inactive), respectively. For the same compound, in assay [2], the Potency result was “inactive”. Moreover, the result in assay [4] was inactive.
As for `CC1(C)[C@@H]2CC[C@]1(C)[C@@H](OC(=O)CSC#N)C2`, the Potency result in assay [5] is “inactive”.
Consider `COc1cccc2c1C(=O)c1c(O)c3c(c(O)c1C2=O)C[C@](O)(C(=O)CO)C[C@@H]3O[C@H]1C[C@H](N)[C@@H](O)[C@H](C)O1`, for which the Potency entry in assay [6] and in assay [7] was “inactive” throughout.
